# The panel holds about 83,000 compounds, 20% with a hit somewhere; the sample as a whole holds those more often.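 Testing used 96-well plates and a 48-hour single-concentration exposure. Example: -40 means 40% of the starting cells died.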 Unmarked numbers belong to inactive results. The source made the active and inactive calls. Rule for the calls: active = growth percent below 10; inactive = the rest.
# System: SR leukemia
# Experiment: NCI-60 one-dose screen, 48 h (100 = growth as untreated, 0 = no growth, -100 = all killed)
# Conditions: 10 µM
row,Structure (SMILES),growth
1,Nc1nc(N)c2cc(S(=O)(=O)c3cccc(C(F)(F)F)c3)ccc2n1,46%
2,CCN(CC)C(=O)/C=C(/C)c1ccccc1,107%
3,CCC(O)CC(CC)CO (stereo not drawn),108%
4,COc1ccc(OC)c(/C=C2\CCc3ccccc3C2=O)c1,31.6%
5,O=C(O)CCCCNC(=O)c1ccccc1,95.7%
6,C/C(=N/NC(N)=O)c1ccco1,87.3%
7,Cc1ccc(CCCC(=O)O)c(C)c1,96.7%
8,CC(=O)OCC1OC(OC2=C(CC=C(C)C)C(=O)c3ccccc3C2=O)C(OC(C)=O)C(OC(C)=O)C1OC(C)=O (stereo not drawn),-42.9% (active)
9,C=CC(O)CCC (stereo not drawn),92.4%
10,COc1cc(C(=O)NC(=S)Nc2ccc3ccccc3c2)cc(OC)c1OC,87.4%
11,CCN1C(=O)/C(=C/C=C/N(C)c2ccccc2)SC1=S,73.4%
12,O=[N+]([O-])c1cccc(C(F)(F)F)c1,127%
13,CCOc1ccc(/C=N/N=C(N)N)cc1OCC,76.3%
14,CCc1ccc(/C(C#N)=C/C=C/c2ccccc2)cc1,3.53% (active)
15,COC(=O)c1ccc(NC(=O)CCl)cc1,38.7%
16,CCn1c(=O)n(C)c2c(=O)n(C)c(=O)n(C)c21,101%
17,COCCCC/C(=N\OCCN)c1ccc(C(F)(F)F)cc1,85.8%
18,O=[N+]([O-])c1cccc2nsnc12,99.8%
19,CC(=O)c1ccc(C(C)(C)C)cc1,90.6%
20,COc1ccc(NC(=O)CCl)cc1,56.3%

row,Structure (SMILES),growth
1,CC1(C(N)=O)CCC(C(=O)O)C1(C)C (stereo not drawn),111%
2,Cc1ccc(/C(C#N)=C/c2ccc3c(c2)OCO3)cc1,25.5%
3,CC(=O)Oc1ccc(Br)cc1C(=O)O,99.1%
4,O=C(c1ccccc1)C1CCC1,92.7%
5,C/C(=N\NC(=O)c1ccccc1N)c1ccccc1O,35.3%
6,COC(=O)c1cccnc1,104%
7,CN(C)c1ccc(CNC(C(=O)c2ccccc2)c2ccccc2)cc1 (stereo not drawn),90.8%
8,CCCCCC(C)(CC(=O)O)CC(=O)O,94.1%
9,COC(=O)Nc1nc2ccc(C(=O)c3cccs3)cc2[nH]1,-4.93% (active)
10,N#CC1(Nc2ccc3c4c(cccc24)CC3)CCCCC1,75.4%
11,O=C(CS)Nc1ccc2ccccc2c1,94.9%
12,CCOC(=O)C/C(C)=N\O,104%
13,CC(O)COc1ccc(-c2ccccc2)cc1 (stereo not drawn),94.4%
14,CC(=O)c1cc2c(cc1F)C(C)(C)CCC2(C)C,92.5%
15,C[C@]12CC[C@@H]3c4ccc(OCC(=O)O)cc4CC[C@H]3[C@@H]1CCC2=O,88.5%
16,O=C(c1ccc(O)cc1)c1ccc(O)cc1,88.7%
17,CC[N+](C)(CC)CCO,104%
18,CC(=O)OC1CC2C(C)(C)OC3CC(=O)OCC32C2CCC3(C)C(=CCC3c3ccoc3)C12C (stereo not drawn),91.1%
19,N#CCCN(CCCN1CCOCC1)CN1C(=O)c2ccccc2C1=O,71.8%

# System: RPMI-8226 leukemia
# Experiment: as above
# Conditions: 10 µM
row,Structure (SMILES),growth
1,Nc1nc(N)c2cc(S(=O)(=O)c3cccc(C(F)(F)F)c3)ccc2n1,63.1%
2,CCN(CC)C(=O)/C=C(/C)c1ccccc1,109%
3,CCC(O)CC(CC)CO (stereo not drawn),111%
4,COc1ccc(OC)c(/C=C2\CCc3ccccc3C2=O)c1,35.7%
5,O=C(O)CCCCNC(=O)c1ccccc1,103%
6,C/C(=N/NC(N)=O)c1ccco1,118%
7,Cc1ccc(CCCC(=O)O)c(C)c1,97.8%
8,CC(=O)OCC1OC(OC2=C(CC=C(C)C)C(=O)c3ccccc3C2=O)C(OC(C)=O)C(OC(C)=O)C1OC(C)=O (stereo not drawn),-13.1% (active)
9,C=CC(O)CCC (stereo not drawn),103%
10,COc1cc(C(=O)NC(=S)Nc2ccc3ccccc3c2)cc(OC)c1OC,88.9%
11,CCN1C(=O)/C(=C/C=C/N(C)c2ccccc2)SC1=S,86.8%
12,O=[N+]([O-])c1cccc(C(F)(F)F)c1,107%
13,CCOc1ccc(/C=N/N=C(N)N)cc1OCC,101%
14,CCc1ccc(/C(C#N)=C/C=C/c2ccccc2)cc1,3.92% (active)
15,COC(=O)c1ccc(NC(=O)CCl)cc1,70.4%
16,CCn1c(=O)n(C)c2c(=O)n(C)c(=O)n(C)c21,106%
17,COCCCC/C(=N\OCCN)c1ccc(C(F)(F)F)cc1,100%
18,O=[N+]([O-])c1cccc2nsnc12,104%
19,CC(=O)c1ccc(C(C)(C)C)cc1,95.5%
20,COc1ccc(NC(=O)CCl)cc1,55.8%

row,Structure (SMILES),growth
1,CC1(C(N)=O)CCC(C(=O)O)C1(C)C (stereo not drawn),100%
2,Cc1ccc(/C(C#N)=C/c2ccc3c(c2)OCO3)cc1,77%
3,CC(=O)Oc1ccc(Br)cc1C(=O)O,99.5%
4,O=C(c1ccccc1)C1CCC1,98.9%
5,C/C(=N\NC(=O)c1ccccc1N)c1ccccc1O,52.1%
6,COC(=O)c1cccnc1,106%
7,CN(C)c1ccc(CNC(C(=O)c2ccccc2)c2ccccc2)cc1 (stereo not drawn),94.4%
8,CCCCCC(C)(CC(=O)O)CC(=O)O,119%
9,COC(=O)Nc1nc2ccc(C(=O)c3cccs3)cc2[nH]1,28.7%
10,N#CC1(Nc2ccc3c4c(cccc24)CC3)CCCCC1,77%
11,O=C(CS)Nc1ccc2ccccc2c1,44.9%
12,CCOC(=O)C/C(C)=N\O,104%
13,CC(O)COc1ccc(-c2ccccc2)cc1 (stereo not drawn),97.7%
14,CC(=O)c1cc2c(cc1F)C(C)(C)CCC2(C)C,114%
15,C[C@]12CC[C@@H]3c4ccc(OCC(=O)O)cc4CC[C@H]3[C@@H]1CCC2=O,121%
16,O=C(c1ccc(O)cc1)c1ccc(O)cc1,107%
17,CC[N+](C)(CC)CCO,102%
18,CC(=O)OC1CC2C(C)(C)OC3CC(=O)OCC32C2CCC3(C)C(=CCC3c3ccoc3)C12C (stereo not drawn),72.8%
19,N#CCCN(CCCN1CCOCC1)CN1C(=O)c2ccccc2C1=O,108%

# Source: PubChem BioAssay (NCI)
